About 83,000 compounds went through this panel and 20% of them were active in at least one assay; those are over-represented in the sample as a whole.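 The endpoint reported here, percent growth, reads 100 for growth as untreated, 0 for no net growth and -100 for all cells dead.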 A number with no mark means an inactive call. Active and inactive are the calls of the source. Rule for the calls: active = growth percent below 10; inactive = the rest.

This is an account of results in PubChem BioAssay (NCI).

Some test systems named below: HCT-15 colon; HT29 colon; SNB-75 CNS; SNB-19 CNS; U251 CNS; PC-3 prostate; UACC-62 melanoma; LOX IMVI melanoma; SK-MEL-28 melanoma; SK-MEL-5 melanoma.
What all share (assay): NCI-60 one-dose screen, 48 h (100 = growth as untreated, 0 = no growth, -100 = all killed)
Holding throughout (conditions): 10 µM unless noted

With `COc1cc2c(cc1-c1c(C)noc1C)ncc1nc(C3CCC(F)(F)CC3)n([C@@H](C)COC(F)F)c12`, the growth is 13.4% in the experiment with HCT-15 colon; 18.7% with HT29 colon; 23.4% in the experiment with SNB-75 CNS; 53.4% with SNB-19 CNS; 50.5% in the experiment on U251 CNS; 36.7% in the experiment on PC-3 prostate. Further, the growth is 20.2% in the experiment on UACC-62 melanoma, 11% in the experiment with LOX IMVI melanoma and 47.3% in the experiment on SK-MEL-28 melanoma.
As for `Cc1ccc(C)c2c1CCC2C(C)C` (stereo not drawn), the growth in the experiment with HCT-15 colon was 109%; in the experiment with HT29 colon, 105%; with SNB-75 CNS, 88.4%; in the experiment on SNB-19 CNS, 101%; in the experiment on U251 CNS, 96.7%; with SK-MEL-5 melanoma it was 98.5%. Besides, the figures for the growth in the experiment with LOX IMVI melanoma and in the experiment with SK-MEL-28 melanoma were 96% and 103%, respectively.
For `NC1=C(C/C(N)=N\O)C(c2ccccc2Cl)c2c(ccc3ccccc23)O1` (stereo not drawn), the growth in the experiment with HCT-15 colon was 47.7%; in the experiment on HT29 colon it was 97.1%; in the experiment with SNB-75 CNS, 75.2%; in the experiment with SNB-19 CNS, 86.8%; with U251 CNS, 91.3%; in the experiment with SK-MEL-5 melanoma it was 86.8%. Besides, the growth in the experiment on UACC-62 melanoma is 52.2%; in the experiment on SK-MEL-28 melanoma it was 80.2%.
Consider `COc1cccc(-c2nn(-c3ccccc3)cc2-c2ccnc(NCCCNS(=O)(=O)c3ccc(C(F)(F)F)cc3)c2)c1`, for which the growth in the experiment with HCT-15 colon was 22.3%; in the experiment with HT29 colon, -6.28% (active); in the experiment with SNB-75 CNS, 47.4%; in the experiment with SNB-19 CNS, 38%; in the experiment on U251 CNS, 27.1%; in the experiment with SK-MEL-5 melanoma, -54.2% (active).
On to `CCC(c1ccc(OC)cc1)C(CC)c1ccc(O)c(CN2CCCCC2)c1` (stereo not drawn), for which the growth was 33.6% in the experiment on HCT-15 colon; 24.7% with HT29 colon; 94.5% with SNB-75 CNS; 90.6% in the experiment on SNB-19 CNS; 72.8% in the experiment on U251 CNS; 30.6% in the experiment on SK-MEL-5 melanoma. Moreover, the growth is 75.9% in the experiment with LOX IMVI melanoma and 41.6% with SK-MEL-28 melanoma.
Take `C#Cc1cc2c(N)c(C(=O)c3cc(OC)c(OC)c(OC)c3)[nH]c2cc1OC`: the growth is 32.2% with HCT-15 colon; 6.27% (active) in the experiment on HT29 colon; -8.14% (active) in the experiment on SNB-75 CNS; 43.7% in the experiment with SNB-19 CNS; 34% in the experiment with U251 CNS; 19.9% in the experiment on SK-MEL-5 melanoma. For the same molecule, the values for the growth in the experiment with UACC-62 melanoma, in the experiment on LOX IMVI melanoma and in the experiment on SK-MEL-28 melanoma were 34.7%, 46.1% and 40.3%, respectively.
`CC(C)(C)c1cc(-n2c(-c3ccc(Cl)cc3)nc3cc(C(=O)Nc4ccc(Cl)cc4)ccc32)n[nH]1`: the growth in the experiment with HCT-15 colon is 39.2%; in the experiment on SNB-75 CNS, 60.7%; with SNB-19 CNS it was 60.2%; with U251 CNS, 53.2%; with PC-3 prostate, 33.7%; with SK-MEL-5 melanoma it was 44.8%. Besides, the growth is 39% with UACC-62 melanoma and 79.7% in the experiment on SK-MEL-28 melanoma.
On to `COc1cc(/C=N/NC(=S)NNC(=S)NC2CCCCC2)cc(OC)c1OC`, for which the growth in the experiment on HCT-15 colon is 91.9%; in the experiment on SNB-75 CNS it was 91.5%; with SNB-19 CNS it was 98.3%; in the experiment on U251 CNS, 100%; in the experiment with PC-3 prostate, 81.3%; in the experiment with SK-MEL-5 melanoma it was 92.5%. For the same molecule, the figures for the growth in the experiment on UACC-62 melanoma and in the experiment on SK-MEL-28 melanoma were 85.8% and 99%, respectively.
Regarding `O=C1CNCCN1`, the growth was 100% with HCT-15 colon; 92.6% in the experiment on SNB-75 CNS; 104% with SNB-19 CNS; 104% with U251 CNS; 96.5% in the experiment on PC-3 prostate; 101% in the experiment with SK-MEL-5 melanoma. Also, the growth with LOX IMVI melanoma was 98.5%; with SK-MEL-28 melanoma, 105%.
Turning to `COc1cc(OC)c2c(c1)c1nc3cc(C)c(C)cc3nc1n2CCN(C)C`, the growth with HCT-15 colon was 77.2%; in the experiment on SNB-75 CNS it was 74.6%; in the experiment with SNB-19 CNS, 89.1%; in the experiment with U251 CNS it was 90.9%; with PC-3 prostate, 85.3%; with SK-MEL-5 melanoma it was 94.4%. Moreover, the growth with UACC-62 melanoma was 94.3%; with SK-MEL-28 melanoma, 104%.
In the case of `O=C(CCCCCn1c2ccccc2c2c3c(c4c5ccccc5[nH]c4c21)C(=O)N(O)C3=O)N1CCOCC1`, the growth with HCT-15 colon is 49.2%; with SNB-75 CNS, 87%; in the experiment with SNB-19 CNS it was 47.3%; in the experiment with U251 CNS, 33.9%; in the experiment with PC-3 prostate, 26.5%; in the experiment on SK-MEL-5 melanoma, 0.765% (active). In addition, in the experiment with LOX IMVI melanoma, the growth is -16.8% (active).
On to `Cn1c(/C(C#N)=C/c2ccc3ccccc3c2)cc2ccccc21`, for which the growth is 5.67% (active) with HCT-15 colon; 15.3% in the experiment on SNB-75 CNS; 23.9% with SNB-19 CNS; 34.1% with U251 CNS; 28.8% in the experiment with PC-3 prostate; -26.7% (active) in the experiment with SK-MEL-5 melanoma. The growth was 18.7% with UACC-62 melanoma and 63.4% in the experiment on SK-MEL-28 melanoma.
With `O=[N+]([O-])c1ccc(N/N=C(\C(=N/Nc2ccc([N+](=O)[O-])cc2[N+](=O)[O-])c2ccccc2)c2ccccc2)c([N+](=O)[O-])c1`, the growth is 84.3% in the experiment with HCT-15 colon; 99% in the experiment with SNB-75 CNS; 102% in the experiment on SNB-19 CNS; 36.4% with U251 CNS; 85.2% in the experiment on PC-3 prostate; 94.3% in the experiment with SK-MEL-5 melanoma. Moreover, the growth was 97.7% in the experiment with LOX IMVI melanoma and 101% in the experiment on SK-MEL-28 melanoma.
In the case of `CC1(C)C=CC[C@]2(C)[C@H]3CC[C@@H]4[C@H]5[C@H](C(=O)/C=C/c6cccnc6)CC[C@]5(CO)CC[C@@]4(C)[C@]3(C)CC[C@@H]12`, the growth was -61.7% (active) with HCT-15 colon; -89.8% (active) in the experiment with SNB-75 CNS; -90.4% (active) with SNB-19 CNS; -90.8% (active) with U251 CNS; -41.1% (active) in the experiment on PC-3 prostate; -99.3% (active) in the experiment on SK-MEL-5 melanoma. Also, the growth was -63.2% (active) in the experiment with UACC-62 melanoma and -92% (active) in the experiment on SK-MEL-28 melanoma.
Regarding `O=S(=O)(NCCNc1cc(-c2cn(-c3ccccc3)nc2-c2cccc(O)c2)ccn1)c1ccc(F)cc1`, the growth in the experiment on HCT-15 colon is 6.55% (active); in the experiment on SNB-75 CNS, 45.6%; in the experiment with SNB-19 CNS, 46.5%; in the experiment on U251 CNS, 17.4%; in the experiment with PC-3 prostate, 15.1%; with SK-MEL-5 melanoma, -12% (active). Further, the growth in the experiment with LOX IMVI melanoma was 27.7%.
